# ALOX12 inh = inhibitors of human 12S-lipoxygenase ALOX12 | P18054 | AID 1671190 | 580,000 tested, 1.1% active | Potency, µM (series often up to 108 µM), for the others: at the top dose activity change, negative = inhibition, most hits filed as inhibitors | purified 12hLO, xylenol orange hydroperoxide absorbance; note: potency is the fitted concentration of half-maximal effect
# Target sequence (P18054 whole entry, looked up): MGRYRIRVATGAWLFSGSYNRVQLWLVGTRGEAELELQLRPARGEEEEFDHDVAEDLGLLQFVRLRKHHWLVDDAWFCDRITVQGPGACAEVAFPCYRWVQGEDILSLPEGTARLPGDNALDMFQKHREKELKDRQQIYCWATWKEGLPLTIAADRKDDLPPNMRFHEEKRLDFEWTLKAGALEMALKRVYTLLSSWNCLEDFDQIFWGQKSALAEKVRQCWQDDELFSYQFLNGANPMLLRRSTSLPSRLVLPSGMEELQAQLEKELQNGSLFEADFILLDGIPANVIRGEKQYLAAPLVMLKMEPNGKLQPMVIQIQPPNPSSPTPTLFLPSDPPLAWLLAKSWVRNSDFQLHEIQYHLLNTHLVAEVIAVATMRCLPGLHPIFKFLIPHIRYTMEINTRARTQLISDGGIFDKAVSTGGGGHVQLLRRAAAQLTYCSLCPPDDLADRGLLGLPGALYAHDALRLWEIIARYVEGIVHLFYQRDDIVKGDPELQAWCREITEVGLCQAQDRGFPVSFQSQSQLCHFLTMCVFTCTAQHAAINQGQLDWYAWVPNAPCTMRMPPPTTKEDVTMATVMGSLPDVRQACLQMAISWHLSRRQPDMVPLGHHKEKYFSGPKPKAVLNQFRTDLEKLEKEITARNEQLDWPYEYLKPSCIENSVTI
#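 Purified human 12hLO (150 nM final) in 25 mM Hepes, 0.01% Triton X-100, pH 7.0 was preincubated 15 min at room temperature with compound. Then 40 uM arachidonic acid was added, 30 min. Hydroperoxide was read by Fe-XO absorbance ratio 573/405 nm.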
# HT1080 IDH1KD tx = kills HT-1080 cells with IDH1 knockdown; Potency, µM (highest dose often 46.1 µM), for the others: at the highest dose activity, negative = toxicity, usual class: cytotoxic; 360,000 tested, 2% active; HT-1080 IDH1 knockdown viability, ATP luminescence, 48 h;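 note: potency is the fitted concentration of half-maximal effect; 0% = DMSO wells and -100% = cell-free medium wells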
#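 CellTiter-Glo luminescence after 48 h compound exposure at 37 degrees C of IDH1-knockdown HT-1080 cells in 5% FBS RPMI. %Activity scaled between DMSO wells and cell-free media wells, with curves fitted and assigned curve classes.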
# IL1B secr inh = inhibitors of inflammasome signaling (IL-1 beta secretion) | THP-1 LPS/ATP IL-1B secretion, AlphaLISA, 16 h; active compounds read low | activity change, % at 57.5 µM | 360,000 tested, 4.7% active; in the data active = activity change below about -50%; inconclusive = mostly about -30% to -49%
#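 THP-1 cells pretreated 1 hr with compounds (up to 57.5 uM final), then stimulated with LPS (250 ng/mL final) plus ATP (1.25 mM final); secreted IL-1B measured by AlphaLISA after 16 hr, decreased signal indicating inhibition.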
# HT1080NT lethal = kills 2HG-producing HT-1080-NT fibrosarcoma cells; HT-1080-NT fibrosarcoma viability, CellTiter-Glo ATP luminescence, 48 h; Potency, µM (doses to about 46.1 µM), for inactives: top-dose activity, negative = less viability, most hits filed as cytotoxic; 360,000 tested, 1.6% active;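 note: NT is the 2HG producing partner of a matched IDH1 knockdown line; potency is the fitted concentration of half-maximal effect; 0% = DMSO-treated cells and -100% = media-only wells without cells; nearly all actives have a fitted effect of over 55% in size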
#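 Viability of the 2HG-overproducing fibrosarcoma line after 48 hours of compound exposure at 37 degrees C was determined by luminescence with CellTiter-Glo, and concentration-effect curves were then fitted and categorized.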
# DT40 TDP1 no CPT = qHTS for Inhibitors of human tyrosyl-DNA phosphodiesterase 1 (TDP1): qHTS in cells in absence of CPT; DT40 Tdp1-/- hTDP1 cells, no CPT, ATP luminescence, 48 h; Potency, µM (series often up to 46.2 µM), without a hit: at the highest dose activity change, negative = growth inhibition, most hits filed as inhibitors; 420,000 tested, 15% active; note: potency is the fitted concentration of half-maximal effect; nearly all actives have a fitted effect of over 55% in size
#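 Growth of hTDP1-complemented DT40 Tdp1-knockout cells is measured by ATP luminescence after at least 48 hr compound exposure at 37 °C, with DMSO substituting for the 20 nM CPT used in the parallel screen.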
# TDP1 cell CPT = DT40-hTDP1 cell growth loss with CPT; Potency, µM (series often up to 46.2 µM), for the others: top-dose activity change, negative = growth inhibition, most hits filed as inhibitors; chicken DT40 Tdp1-/-;hTDP1 cells + 20 nM CPT, ATP luminescence, 48 h; 420,000 tested, 12% active; note: potency is the fitted concentration of half-maximal effect; nearly all actives have a fitted effect of over 55% in size
#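 Cell growth measured by CellTiter-Glo luminescence after a minimum 48 h, 37 C compound exposure with 20 nM CPT in Tdp1-knockout DT40 cells stably expressing hTDP1, seeded 400/well; qHTS titration format.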
# The depositor's hits bear a star; i = inactive; ? = inconclusive; . = not tested or not shown; [ ] = dose if it differs, or a comment. The entries come from a sample that favours hits as a whole. Unless noted, calls come from the whole dose curve; as a rule, active = well fitted curve in the direction sought with a large enough effect; inconclusive = small, poorly fitted or top-dose-only effect, or another doubt; inactive = no such curve, though single readings can be large; an effect the other way counts as inactive or inconclusive. Unless noted, % is set by controls: 0 for no effect and ±100 for the full control effect.
SMILES,ALOX12 inh,HT1080 IDH1KD tx,IL1B secr inh,HT1080NT lethal,DT40 TDP1 no CPT,TDP1 cell CPT
CCOC(=O)CNNC(=O)Nc1ccc(Cl)c(Cl)c1,-13.8%,12.0%,-19.6,10.6%,-17.1%,-9.4%
COc1ccc(NC(=O)Cn2nc(C(F)(F)F)c3c2CCCC3)c(OC)c1,-23.3%,0.3%,27.8,6.1%,?,-33.1%
Cc1cccc(Cn2c(SCc3ccc(C(=O)NCc4cccs4)cc3)nc3ccncc32)c1,-1.4%,.,.,.,23.1µM*,?
O=C(N/N=C/c1ccccc1Br)c1cccc(S(=O)(=O)N2CCOCC2)c1,7.7%,3.5%,27.3,-2.8%[9.24 µM],-3.3%,-4.3%
Cc1ccc(-c2cc(Nc3ccc(C(=O)N(C)Cc4ccccc4)cc3)ncn2)cc1,-29.3%,.,.,.,.,.
Cc1ccc(Cc2c(C)nc3c(-c4ccccc4)c(C)[nH]n3c2=O)cc1,-13.8%,.,.,.,4.61µM*,6.51µM*
O=C(NCCCN1CCc2ccccc2C1)C1CCCCC(=O)N1Cc1ccccc1 (stereo unspecified),12.0%,.,.,.,.,.
CCOc1ccccc1NC(=O)c1nc(S(=O)(=O)Cc2cccc(C)c2)ncc1Cl,40.7%,-4.1%,0.0,1.0%,0.651µM*,1.16µM*
Cc1ccc(-c2cc(C(=O)Nc3ccc(S(=O)(=O)N4CCCCC4C)cc3)no2)cc1 (stereo unspecified),-27.7%,.,.,.,.,.
CC(=O)ON1C(C)(C)CC(OC(=O)c2ccccc2)CC1(C)C,0.0%,-2.1%,15.5,1.2%,-26.8%,20.6µM*
Cc1ccc(S(=O)(=O)CCC(=O)OC(C)c2nnc(-c3cccs3)o2)cc1 (stereo unspecified),305.1%,11.2%,8.4,0.5%,-6.7%,-6.5%
O=C(O)/C(=C\c1ccc(Cl)c([N+](=O)[O-])c1)c1ccc(S(=O)(=O)N2CCCC2)s1,17.8µM*,-0.3%,5.7,0.5%[9.24 µM],17.8%,2.4%
O=C(O)c1ccc(N=Nc2c(O)ccc3ncccc23)cc1,-4.1%,23.1µM*,18.8,?,2.91µM*,4.11µM*
CCCCN(CC)S(=O)(=O)c1ccc(C(=O)Nc2nnc(COC)o2)cc1,.,?,10.0,?,?,?
CCOC(=O)c1c(SCCN2CCCC2)n(-c2ccccc2)c(=S)n(-c2ccccc2)c1=O,-12.8%,7.31µM*,-111.5*,?,5.17µM*,4.61µM*
CCOC(=O)CNC(c1ccccc1)c1cc(Br)ccc1NC(=O)OCC (stereo unspecified),16.1%,0.6%,-4.5,3.6%,?,?
CCNC(=O)c1c(NC(=O)c2nc(S(=O)(=O)CC)ncc2Cl)sc2c1CCCC2,-0.5%,.,.,.,0.731µM*,-112.4%
CCNC(=O)c1ccc(CSc2nc3ccncc3n2Cc2ccc(F)cc2)cc1,-17.0%,.,.,.,?,?
Cc1ccccc1C(=O)Nc1ccnn1C1CCN(C(C)Cc2ccccc2F)CC1 (stereo unspecified),-3.9%,-22.2%,-6.9,-14.4%,-53.6%,23.1µM*
CC(=O)C(Sc1ccc2nnc(-c3ccc(C)cc3)n2n1)C(C)=O,?,-0.8%,24.4,9.9%,20.6µM*,11.6µM*
CN1CCCCC(CC(=O)NCCc2ccccc2)C1=O (stereo unspecified),38.7%,.,.,.,.,.
Cc1nn2c(NCCOCCO)c3c(nc2c1-c1ccccc1)CCCC3,.,-1.1%,?,-10.0%,?,-13.4%
COc1ccc(S(=O)(=O)N2CCCCC2c2cc(C(=O)NCc3cccnc3)no2)cc1 (stereo unspecified),-62.4%,0.5%,7.7,17.3%,?,29.1µM*
CCCC(=O)N1CCn2c(nnc2[C@@H]2C[C@@H](O)CN2Cc2ccccc2)C1,21.2%,.,.,.,.,.
c1ccc(-c2cc(-c3nc(-c4ccccn4)no3)c3ccccc3n2)cc1,7.8%,13.2%,-15.2,1.4%,8.2µM*,9.2µM*
SMILES,ALOX12 inh,HT1080 IDH1KD tx,IL1B secr inh,HT1080NT lethal,DT40 TDP1 no CPT,TDP1 cell CPT
COCC1CN(S(=O)(=O)c2ccc(C#N)cc2)CC12CCNCC2 (stereo unspecified),40.3%,.,.,.,.,.
CCOC(=O)c1ccc(CN2CCCC(C)(C(=O)NCCOC)C2)cc1 (stereo unspecified),8.0%,0.0%,21.7,22.3%,?,?
CCn1ccc(C(=O)N2CCC3(CCCCO3)CC2)n1,19.2%,.,.,.,.,.
CC(C)(C)c1ccc(C(=O)NCCC(=O)NC2=NCCS2)cc1,?,-1.3%,4.8,2.0%[9.24 µM],-21.8%,-16.5%
Cc1nn(CCc2nnc(Nc3ccn(Cc4ccccc4Cl)n3)s2)c(C)c1Cl,-0.9%,.,.,.,.,.
CC1CCN(C(=O)Cn2nnc(-c3ccc(C(C)C)cc3)n2)CC1,4.3%,-1.2%,23.7,3.9%,?,16.4µM*
CC1CCCC(NC(=O)COC(=O)/C=C/c2ccco2)C1C (stereo unspecified),?,2.9%,1.6,0.5%[9.24 µM],0.2%,?
Cc1ccc(C)c(N2CCN(C(=O)c3ccc4c(c3)c(C)c(C)n4C)CC2)c1,-1.7%,?,3.0,?,16.4µM*,23.1µM*
COc1ccc(OC)c(-n2c(-c3ccc(F)cc3)cn3c4c(=O)[nH]c(=O)n(C)c4nc23)c1,-20.7%,.,.,.,.,.
COc1ccc2c(c1)CCc1c(C(=O)Nc3ccc(OC)c(OC)c3)noc1-2,-1.3%,10.8%,-17.9,15.5%,?,?
O=c1oc2ccccc2c(Nc2ccc(Cl)cc2)c1[N+](=O)[O-],9.3%,-27.4%,-24.3,?,13µM*,?
CC(NC(=O)c1ccc[n+]([O-])c1)c1ccc2ccccc2c1 (stereo unspecified),-24.0%,.,.,.,.,.
COc1ccc(/C=C(\C#N)C(=O)NCCc2ccccc2)cc1OCc1ccccc1,6.7%,?,-24.9,-24.3%,16.4µM*,?
CN(c1ccc(O)cc1)S(=O)(=O)c1ccc2ccccc2c1,?,-12.2%,-62.2*,-21.3%,?,12.3%
O=C(C1CC(=O)N(c2n[nH]c3ccccc23)C1)N1CCc2c([nH]c3ccccc23)C1 (stereo unspecified),10.9%,.,.,.,.,.
Cn1ccc2c(C(=O)NCc3cccnc3)nc(-c3ccccc3C(F)(F)F)cc21,12.6%[176 µM],.,.,.,.,.
O=C(CN1CCN(C(=O)c2cccnc2OCC(F)(F)F)CC1)Nc1ccccc1Cl,3.9%,.,.,.,.,.
COc1ccc(CN2CCOc3ccc(C(=O)NCc4ccc(C)cc4)cc3C2)cc1OC,9.0%,.,.,.,.,.
COc1ccc(/C=N\NC(=O)c2ccccc2Cl)cc1COc1c(F)c(F)c(F)c(F)c1F,9.9%,?,i,-12.5%,-5.6%,14.3%
CC(C)Sc1ncc(Cl)c(C(=O)Nc2ccc(S(=O)(=O)Nc3ncccn3)cc2)n1,-3.2%,.,.,.,-15.9%,?
CCC(=O)/C=C1\Sc2ccc(OC)cc2N1CCO,-8.5%,26.1%,-16.7,?,-21.1%,-25.9%

# From PubChem BioAssay
